Hits are enriched below; roughly 7.5% of the tested compounds scored in any of these assays.
NPC1 prom act: qHTS Assay for NPC1 Promoter Activators. AID 485313, 2010. 320,000 tested, 2.4% active. Huh7 NPC1 promoter luciferase reporter, 24 h. Potency, µM (highest dose often 9.22 µM), most hits filed as activators; further: nearly all actives have a fitted effect of over 60% in size
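Cells: Huh7 expressing luciferase under the NPC1 promoter, 1500/well. Seeded 2 h, compound added, incubated 24 h at 37 °C. Luciferase reagent, 10 min ambient, then luminescence.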
SMN2 splice enh: qHTS Assay for Enhancers of SMN2 Splice Variant Expression; 210,000 tested, 2.8% active; Potency, µM (series often up to 46.1 µM), actives largely listed as activators; HEK293 SMN2-luciferase splicing reporter, luminescence, 30-36 h; further: nearly all actives have a fitted effect of over 55% in size
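qHTS luciferase splicing reporter: luminescence rises when SMN2 exon 7 is included in transfected HEK293 cells. Compound exposure lasted 30-36 h at 37C, with 4.5 mM final sodium butyrate as control, followed by a ONE-Glo read.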
KinaseGlo FLuc: Counterscreen for Luciferase (Kinase-Glo TM) Inhibition | Kinase-Glo luciferase, ATP luminescence, 8 min | Potency, µM (doses to about 38.3 µM), actives largely listed as inhibitors | 200,000 tested, 0.28% active; further: nearly all actives have a fitted effect of over 60% in size
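Kinase-Glo luciferase light output from ATP and luciferin was measured with 10 uM ATP, within the enzyme's linear range. Buffer: 50 mM imidazole pH 7.2, 50 mM KCl, 7 mM MgCl2, 0.01% Tween 20, 0.05% BSA; luminescence read after 8 min at ambient temperature.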
Rab9 prom act: qHTS Assay for Rab9 Promoter Activators; Huh7 Rab9 promoter-luciferase reporter, luminescence, 24 h; Potency, µM (top dose mostly 9.22 µM), actives largely listed as activators; 320,000 tested, 2.8% active; AID 485297, 2010; further: nearly all actives have a fitted effect of over 60% in size
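Huh7 reporter line, Rab9 promoter upstream of luciferase. Compound exposure 24 h at 37 °C in reduced-serum medium with 10% FBS. Read-out: luminescence.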
ELG1 genotoxic: qHTS screen for small molecules that induce genotoxicity in human embryonic kidney (HEK293T) cells expressing luciferase-tagged ELG1; HEK293T ELG1-luciferase reporter, luminescence, 16 h; Potency, µM (top dose mostly 46 µM), actives largely listed as activators; 330,000 tested, 1.3% active; AID 504466, 2011; further: nearly all actives have a fitted effect of over 60% in size
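Screening used a luciferase reporter fused to human ELG1 in HEK293T cells. Luminescence was read on a CCD plate imager after 16 hr exposure and 30 min ONE-Glo incubation.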
FLuc counter: qHTS profiling assay for firefly luciferase inhibitor/activator using purifed enzyme and Km concentrations of substrates (counterscreen for miR-21 project); Luciferin 4-monooxygenase (Photinus pyralis), P08659; purified FLuc, Km substrates, luminescence inhibition; 360,000 tested, 6.9% active; Potency, µM (doses to about 57.5 µM), actives largely listed as inhibitors; AID 588342, 2011; further: nearly all actives have a fitted effect of over 55% in size
Target sequence (P08659 whole entry, looked up): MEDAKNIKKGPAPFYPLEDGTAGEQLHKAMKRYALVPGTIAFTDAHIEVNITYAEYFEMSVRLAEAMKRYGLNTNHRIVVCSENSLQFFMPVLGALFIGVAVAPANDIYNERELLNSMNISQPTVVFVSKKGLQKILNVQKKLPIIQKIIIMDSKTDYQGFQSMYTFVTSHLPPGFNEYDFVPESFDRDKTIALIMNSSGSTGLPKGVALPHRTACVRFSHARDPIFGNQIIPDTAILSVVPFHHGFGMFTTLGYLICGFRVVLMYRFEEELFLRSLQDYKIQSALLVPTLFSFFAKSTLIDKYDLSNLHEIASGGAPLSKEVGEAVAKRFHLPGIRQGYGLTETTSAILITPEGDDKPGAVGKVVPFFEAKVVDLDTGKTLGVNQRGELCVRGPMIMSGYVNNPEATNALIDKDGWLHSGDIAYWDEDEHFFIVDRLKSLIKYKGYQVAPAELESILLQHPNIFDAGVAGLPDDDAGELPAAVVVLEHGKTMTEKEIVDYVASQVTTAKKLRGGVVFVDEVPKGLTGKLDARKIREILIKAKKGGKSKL
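Purified P. pyralis luciferase, 10 nM final, with Km-level 10 uM D-luciferin and 10 uM ATP in 50 mM Tris acetate pH 7.5, 10 mM Mg acetate, 0.01% Tween-20, 0.05% BSA; 6-point qHTS titration about 60 µM downward; luminescence read.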
Large screens that a line does not name were inactive. The call rests on the fitted dose curve; in most records, active means well fitted curve in the direction sought with a large enough effect; inconclusive means small, poorly fitted or top-dose-only effect, or another doubt; inactive means no such curve, though single readings can be large; an effect the other way counts as inactive or inconclusive.

CCOc1cc(C(=O)Nc2ccc(S(=O)(=O)NC3=NCCCCC3)cc2)cc(Br)c1OC	none (no result: SMN2 splice enh, KinaseGlo FLuc)
CC(=O)N1CCc2c(sc3c2c(=O)n(Cc2ccccc2)c(=O)n3Cc2ccccc2Cl)C1	none (no result: NPC1 prom act, KinaseGlo FLuc, Rab9 prom act, ELG1 genotoxic)
COC(=O)c1ccc2c(=O)n(CCCCCC(=O)NCc3ccc(OC)cc3)c(=O)[nH]c2c1	none (no result: NPC1 prom act, SMN2 splice enh, KinaseGlo FLuc, Rab9 prom act, ELG1 genotoxic)
Cc1cc(Cl)ccc1OCc1cn2cccnc2n1	NPC1 prom act 3.55µM, SMN2 splice enh 12.6µM, Rab9 prom act 3.16µM, ELG1 genotoxic inconclusive, FLuc counter 12µM
COC(=O)c1cc2sccc2n1Cc1nc(-c2cccc(Br)c2)oc1C	none (no result: NPC1 prom act, KinaseGlo FLuc, Rab9 prom act, ELG1 genotoxic)
C/C(=N\Nc1ccc(C(=O)O)cc1)c1ccc(Br)cc1	NPC1 prom act inconclusive, Rab9 prom act 0.0891µM, ELG1 genotoxic inconclusive, FLuc counter 0.19µM (no result: SMN2 splice enh, KinaseGlo FLuc)
O=C(c1cnn2c1NC(=C1CC1)C=C2C(F)F)N(C1CCCCC1)C1CCCCC1	none (no result: NPC1 prom act, SMN2 splice enh, KinaseGlo FLuc, Rab9 prom act, ELG1 genotoxic)
COc1ccccc1Nc1ncc2c(n1)CCN(CC(C)C)C2	FLuc counter 21µM (no result: NPC1 prom act, SMN2 splice enh, KinaseGlo FLuc, Rab9 prom act, ELG1 genotoxic)
Cc1ccc(NC(=O)Nc2ccc(Cl)c(Cl)c2)nc1	NPC1 prom act inconclusive, Rab9 prom act 4.5µM, ELG1 genotoxic inconclusive, FLuc counter inconclusive (no result: SMN2 splice enh, KinaseGlo FLuc)
CC(=O)Nc1ccc(NC(=O)c2ccccc2CCc2ccccc2)cc1	SMN2 splice enh 32µM
Cc1ccc(S(=O)(=O)Nc2ccc(-c3cn4ccc(C)cc4n3)cc2)cc1	FLuc counter inconclusive (no result: SMN2 splice enh, KinaseGlo FLuc)
Cc1c(C(=O)N(CCO)Cc2ccccc2)oc2c(F)cccc12	NPC1 prom act inconclusive, Rab9 prom act inconclusive, ELG1 genotoxic inconclusive, FLuc counter 17µM (no result: SMN2 splice enh, KinaseGlo FLuc)
Cc1ccc(NC(=O)COc2ccccc2C(=O)NCCc2ccccc2)cc1	FLuc counter 21µM (no result: SMN2 splice enh, KinaseGlo FLuc)
COc1ccc(-n2nc3ccc(NS(C)(=O)=O)cc3n2)cc1Cl	NPC1 prom act inconclusive, ELG1 genotoxic 16µM, FLuc counter 3.4µM
O=C(O)c1cccc2c(/C=N/Nc3ccccn3)c[nH]c12	NPC1 prom act inconclusive, Rab9 prom act 2.8µM, FLuc counter 8.5µM (no result: SMN2 splice enh, KinaseGlo FLuc)
Cc1cccc(NS(=O)(=O)c2ccc(C(=O)N3CCCCCC3)cc2)c1C	none (no result: SMN2 splice enh, KinaseGlo FLuc)
O=C(NC(O)C(=O)c1ccccc1)c1ccccn1 (centres undefined)	FLuc counter 15.1µM (no result: SMN2 splice enh, KinaseGlo FLuc)
O=C(O)c1cccc(NC(=S)N/N=C/c2ccccc2OCc2ccc(Br)cc2)c1	SMN2 splice enh inconclusive, FLuc counter 24µM
CC(C)(C)c1ccc(C(=O)NCCc2ccccc2)cc1	NPC1 prom act 0.35µM, Rab9 prom act 0.089µM, ELG1 genotoxic inconclusive, FLuc counter 0.76µM (no result: SMN2 splice enh, KinaseGlo FLuc)
Cc1cc(C)n2c(SCC(=O)Nc3cccc(S(N)(=O)=O)c3)nnc2n1	none (no result: NPC1 prom act, SMN2 splice enh, KinaseGlo FLuc, Rab9 prom act, FLuc counter)
Cc1ccc(S(=O)(=O)N(C)C)cc1NC(=O)COC(=O)c1ccc2ccccc2n1	none (no result: SMN2 splice enh, KinaseGlo FLuc)
Cc1ccc(C(=O)Nc2ccc3c(c2)CCC3)o1	NPC1 prom act 3.16µM, SMN2 splice enh 4.47µM, KinaseGlo FLuc 12.6µM, Rab9 prom act 2.82µM, ELG1 genotoxic 3.26µM, FLuc counter 4.26µM
CCC(=O)NC(=S)Nc1ccc(NC(=O)CC)cc1	none
CC(C)COC(=O)N1CCCC1C(=O)O (centres undefined)	Rab9 prom act 3.2µM
CN(C)/C=C(/C#N)C(=O)c1cccc(Oc2ccc(C(C)(C)C)cc2)c1	FLuc counter 15µM
O=S1(=O)C=C(Sc2nnc(-c3ccccc3)o2)c2ccccc21	FLuc counter 30.1µM
CC(C)[C@H](NS(=O)(=O)c1ccc(Cl)cc1)C(=O)OCC(=O)c1c(N)n(C)c(=O)n(C)c1=O	none (no result: SMN2 splice enh, KinaseGlo FLuc)
CC(C)Oc1ccc(/C(O)=C2/C(=O)C(=O)N(CCN3CCNCC3)C2c2ccc(C(C)C)cc2)cc1 (centres undefined)	none (no result: SMN2 splice enh, KinaseGlo FLuc)
CC(C)(C)c1ccc(C(=O)N2CCCN(C(=O)c3ccc(C(C)(C)C)cc3)CC2)cc1	none
O=C(O)c1cccc(NC(=S)N/N=C/c2ccccn2)c1	NPC1 prom act 0.28µM, SMN2 splice enh 0.89µM, Rab9 prom act 0.32µM, ELG1 genotoxic inconclusive, FLuc counter 0.38µM
O=C(Nc1ccon1)c1sc2cc(F)ccc2c1Cl	NPC1 prom act 3.2µM, SMN2 splice enh 22µM, Rab9 prom act 2.5µM, ELG1 genotoxic inconclusive, FLuc counter inconclusive
N#Cc1c(NCCN)nc(NCc2ccccc2)c2c1CCN(Cc1ccccc1)C2	none (no result: SMN2 splice enh, KinaseGlo FLuc)
Cc1[nH]nc(N=CC2=C(O)CC(C)(C)CC2=O)c1-c1ccccc1	FLuc counter 13µM
